± gives the standard deviation of the averaged measurements.
Key:
Assay in all cases: cell viability (% of vehicle); higher = less cytotoxic
Conditions in all cases: 10 µM; 72 h
HCI01 = test system: HCI01 (cells of a triple-negative basal-like breast cancer xenograft)
HCI03 = test system: HCI03 (cells of an ER-positive luminal breast cancer xenograft)
HCI09 = test system: HCI09 (cells of a triple-negative luminal androgen receptor type breast cancer xenograft)
HCI11 = test system: HCI11 (cells of an ER-positive luminal breast cancer xenograft)
HCI13 = test system: HCI13 (cells of an ER-positive luminal breast cancer xenograft)
HCI16 = test system: HCI16 (cells of a triple-negative basal-like breast cancer xenograft)
UCD52 = test system: UCD52 (cells of a triple-negative basal-like breast cancer xenograft)
WHIM2 = test system: WHIM2 (cells of a triple-negative basal-like breast cancer xenograft)
WHIM30 = test system: WHIM30 (cells of a triple-negative basal-like breast cancer xenograft)
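Note: PDX cells carrying CMV promoter-driven luciferase, viability read as total photon flux per second by IVIS imaging following D-luciferin, vehicle control 0.1% DMSO.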

Row | SMILES | cell viability (HCI01) | cell viability (HCI03) | cell viability (HCI09) | cell viability (HCI11) | cell viability (HCI13) | cell viability (HCI16) | cell viability (UCD52) | cell viability (WHIM2) | cell viability (WHIM30)
1 | CN1CCN(C2=c3ccccc3=Nc3ccc(Cl)cc3N2)CC1 [Clozapine] | 95.4 ± 14 | 130 | 101 ± 11 | 87.2 | 106 ± 1.6 | 123 | 83.6 ± 11 | 85.298 ± 0.078 | 122 ± 15
2 | O=C(Nc1ccccc1)c1ccccc1O [Salicylanilide] | 165 ± 40 | 133 | 143 ± 34 | 111 | 98.3 ± 6.3 | 153 | 123 ± 4.3 | 160 ± 20 | 
3 | CC(C)(OCc1nn(Cc2ccccc2)c2ccccc12)C(=O)O [Bindarit] | 86.5 ± 68 | 133 | 95.7 ± 2.3 | 86.6 | 136 ± 0.14 | 117 | 83.1 ± 3.1 | 110 ± 19 | 149 ± 27
4 | Nc1ncnc2c1ncn2C1OC(CO)C(O)C1O (configuration not stated) [Vidarabine] | 64.8 ± 36 | 136 | 90.1 ± 5.1 | 86.9 | 106 ± 6.1 | 96.1 | 80.5 ± 2.9 | 105 ± 19 | 153 ± 7.4
5 | CS(=O)(=O)CCNCc1ccc(-c2ccc3ncnc(Nc4ccc(OCc5cccc(F)c5)c(Cl)c4)c3c2)o1 [Lapatinib] | 112 ± 63 | 45.4 | 39.3 ± 17 | 98.8 | 42.2 ± 0.47 | 168 | 51.2 ± 3.6 | 40.7 ± 5.3 | 
6 | CCCNS(=O)(=O)Nc1ncnc(OCCOc2ncc(Br)cn2)c1-c1ccc(Br)cc1 [Macitentan] | 75.9 ± 56 | 109 | 65 ± 16 | 91.4 | 51.7 ± 28 | 91.8 | 75.383 ± 0.03 | 77.1 ± 37 | 101.4 ± 0.41
7 | CN1C[C@@H]2c3ccccc3Oc3ccc(Cl)cc3[C@H]2C1.O=C(O)/C=C/C(=O)O [Asenapine] | 91.9 ± 7 | 93 | 68.9 ± 5.4 | 93.7 | 72.7 ± 4.8 | 121 | 71 ± 5.6 | 79.5 ± 14 | 114 ± 25
8 | CC(=O)SC1CC2=CC(=O)CCC2(C)C2CCC3(C)C(CCC34CCC(=O)O4)C12 (configuration not stated) [Spironolactone] | 109 ± 2.6 | 114 | 73.8 ± 9.1 | 110 | 75.9 ± 6.1 | 64.2 | 79.7 ± 14 | 88.8 ± 8.7 | 113 ± 10
9 | O=C(O)C1=CC(=NNc2ccc([O-])c(C(=O)[O-])c2)C=CC1=O.[Na+].[Na+] [Olsalazine Sodium] | 123 ± 2.4 | 108 | 127 ± 47 | 102 | 120 ± 30 | 88.2 | 91.8 ± 7.2 | 86.8 ± 7.9 | 112 ± 7.4
10 | CC(=O)Oc1cc2c(s1)CCN(C(C(=O)C1CC1)c1ccccc1F)C2 (configuration not stated) [Prasugrel] | 76.6 ± 67 | 164 | 114 ± 4.9 | 120 | 81.6 ± 18 | 122 | 113 ± 20 | 102 ± 28 | 112 ± 16
11 | OC(Cn1cncn1)(Cn1cncn1)c1ccc(F)cc1F [Fluconazole] | 71.5 ± 43 | 153 | 99.3 ± 22 | 94.2 | 112 ± 4.8 | 119 | 76.5 ± 8.7 | 99.2 ± 27 | 180 ± 2.3
12 | Nc1ccc(S(=O)(=O)Nc2ccccn2)cc1 [Sulfapyridine] | 111.2 ± 0.17 | 131 | 101 ± 2.1 | 92.6 | 138 ± 15 | 147 | 113 ± 19 | 100 ± 0.64 | 120 ± 12
13 | O=C1Cc2cc(CCN3CCN(c4nsc5ccccc45)CC3)c(Cl)cc2N1 [Ziprasidone] | 98.1 ± 6.7 | 102 | 82.1 ± 4.3 | 96.1 | 95.4 ± 36 | 67.2 | 86.8 ± 2 | 95.6 ± 6.5 | 100 ± 20
14 | CC(=O)O.CC(=O)O.CCC(C)CC(C)CCCCCCCCC(=O)NC1CC(O)C(NCCN)NC(=O)C2C(O)CCN2C(=O)C(C(O)CCN)NC(=O)C(C(O)C(O)c2ccc(O)cc2)NC(=O)C2CC(O)CN2C(=O)C(C(C)O)NC1=O (configuration not stated) [Caspofungin Acetate] | 58.7 ± 28 | 115 | 84.5 ± 9.6 | 84.4 | 88 ± 5.7 | 115 | 71.4 ± 2.7 | 94.1 ± 40 | 119 ± 2.4
15 | Nc1c(CC(=O)[O-])cccc1C(=O)c1ccc(Br)cc1.[Na+] [Bromfenac Sodium] | 134 ± 34 | 104 | 82.1 ± 13 | 103 | 76.6 ± 16 | 96.2 | 89 ± 4 | 132 ± 25 | 111 ± 6.5
16 | CN(Cc1cc(Br)cc(Br)c1N)C1CCCCC1.Cl [Bromhexine HCl] | 95.8 ± 14 | 86.3 | 93 ± 6 | 96.3 | 64.9 ± 2.5 | 106 | 73.8 ± 6.8 | 44.5 ± 15 | 108 ± 3.3
17 | Cc1cc(C=CC#N)cc(C)c1Nc1ccnc(Nc2ccc(C#N)cc2)n1 [Rilpivirine] | 122 ± 9.4 | 111 | 96.5 ± 4.4 | 96.3 | 122 ± 0.84 | 83.9 | 85.5 ± 8.7 | 93.7 ± 11 | 110 ± 28
18 | Nc1nc(CC(=O)Nc2ccc(CCNCC(O)c3ccccc3)cc2)cs1 (configuration not stated) [Mirabegron (YM178)] | 127 ± 6.3 | 109 | 136 ± 51 | 107 | 140 ± 13 | 137 | 82.2 ± 9.6 | 97 ± 19 | 132 ± 4.2
19 | CN(C)C(CCOc1cccc2ccccc12)c1ccccc1.Cl (configuration not stated) [Dapoxetine HCl] | 87.4 ± 15 | 79.4 | 96.9 ± 11 | 74.2 | 95.1 ± 13 | 70 | 47.9 ± 5.3 | 65.2 ± 12 | 98.4 ± 1.4
20 | NC(=O)NN=Cc1ccc([N+](=O)[O-])o1 [Nitrofurazone] | 125 ± 3.8 | 149 | 38.5 ± 15 | 92.3 | 159 ± 12 | 148 | 137 ± 15 | 105 ± 7.4 | 118 ± 18
21 | CC(S)C(=O)NCC(=O)O (configuration not stated) [Tiopronin (Thiola)] | 104 ± 4.1 | 109 | 54.6 ± 48 | 107 | 105 ± 18 | 99.3 | 93.7 ± 3.6 | 103 ± 14 | 115 ± 4.5

Reference: the supplement of paper PMC6992640
